Experimental data from PubChem BioAssay (EPA / NIEHS).
Inconclusive results are not listed. The source made the active and inactive calls. How the source made its calls, unless noted: active means hit-call score of the fitted dose curve at least 0.9, where 1 is the maximum; inactive means score below 0.9.

How the values were obtained:
[1] = ATG_NFI_CIS: Attagene CIS-FACTORIAL HepG2 Assay for human Nuclear Factor I (NFI) (AID 2282989); details: HepG2 cis-regulatory reporter, NFI response element transcription; actives raise or lower the signal
Method in brief: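 Cells: human liver HepG2, transiently transfected with promoter-regulated reporter transcription units. Exposure 24 h. Detection: fluorescent RT-PCR products separated by capillary electrophoresis, normalised to DMSO negative control.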

[2] = biological target: Myc proto-oncogene protein (Homo sapiens) (UniProt P01106); experiment: ATG_Myc_CIS: Attagene CIS-FACTORIAL HepG2 Assay for human Myelocytomatosis (Myc) Proto-Oncogene Transcription Factor (AID 2282990); details: HepG2, Attagene cis-reporter transcription factor activity; actives raise or lower the signal
Myc proto-oncogene protein (Homo sapiens), sequence (P01106 whole entry, looked up): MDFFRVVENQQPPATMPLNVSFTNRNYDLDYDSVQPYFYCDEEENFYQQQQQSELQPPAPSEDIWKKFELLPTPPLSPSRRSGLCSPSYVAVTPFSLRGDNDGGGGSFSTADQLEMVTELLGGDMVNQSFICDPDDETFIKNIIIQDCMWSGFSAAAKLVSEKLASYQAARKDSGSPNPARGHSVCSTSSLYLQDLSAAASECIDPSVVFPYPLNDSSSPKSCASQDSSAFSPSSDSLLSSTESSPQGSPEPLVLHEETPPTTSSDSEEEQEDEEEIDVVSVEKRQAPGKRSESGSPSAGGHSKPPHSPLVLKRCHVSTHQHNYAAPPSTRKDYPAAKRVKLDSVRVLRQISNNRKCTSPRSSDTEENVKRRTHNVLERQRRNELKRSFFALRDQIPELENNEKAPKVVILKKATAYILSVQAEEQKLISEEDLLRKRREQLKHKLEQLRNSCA
Method in brief: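 Transiently transfected HepG2 cells bearing cis-promoter reporter units for endogenous transcription factors; 24 h exposure. Reporter mRNA measured by RT-PCR, 6-FAM primer extension, HpaI cut and capillary electrophoresis; bidirectional fit relative to DMSO.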

[3] = ATG_NRF2_ARE_CIS: Attagene CIS-FACTORIAL HepG2 Assay for human Nuclear Factor Erythroid 2 Related Factor 2 (NFR2) response to Antioxidant Response Elements (ARE) (AID 2282992); details: HepG2 Attagene ARE/NRF2 reporter, transcription factor activity; actives raise or lower the signal;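 on AC50: reporter mRNA level measured by RT-PCR and capillary electrophoresis fluorescence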
Method in brief: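 Fluorescence intensity of reporter-specific cDNA fragments, separated by capillary electrophoresis, reflects mRNA induction in transfected HepG2 cells at 24 h. Activity is fitted bidirectionally, DMSO serving as baseline.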

[4] = ATG_Oct_MLP_CIS: Attagene CIS-FACTORIAL HepG2 Assay for human Octamer-Binding Transcription Factor (Oct) (AID 2282993); details: HepG2 Attagene cis-factorial Oct reporter, mRNA; actives raise or lower the signal
Method in brief: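 HepG2, transient MRTU transfection, cis promoter elements; 24 h dosing; RT-PCR/CE fluorescence read-out of reporter mRNA; fit both directions vs DMSO.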

[5] = biological target: Cellular tumor antigen p53 (Homo sapiens) (UniProt P04637); experiment: ATG_p53_CIS: Attagene CIS-FACTORIAL HepG2 Assay for human p53 Transcription Factor (AID 2282994); details: HepG2 p53 cis-element reporter, Attagene mRNA; actives raise or lower the signal
Cellular tumor antigen p53 (Homo sapiens), sequence (P04637 whole entry, looked up): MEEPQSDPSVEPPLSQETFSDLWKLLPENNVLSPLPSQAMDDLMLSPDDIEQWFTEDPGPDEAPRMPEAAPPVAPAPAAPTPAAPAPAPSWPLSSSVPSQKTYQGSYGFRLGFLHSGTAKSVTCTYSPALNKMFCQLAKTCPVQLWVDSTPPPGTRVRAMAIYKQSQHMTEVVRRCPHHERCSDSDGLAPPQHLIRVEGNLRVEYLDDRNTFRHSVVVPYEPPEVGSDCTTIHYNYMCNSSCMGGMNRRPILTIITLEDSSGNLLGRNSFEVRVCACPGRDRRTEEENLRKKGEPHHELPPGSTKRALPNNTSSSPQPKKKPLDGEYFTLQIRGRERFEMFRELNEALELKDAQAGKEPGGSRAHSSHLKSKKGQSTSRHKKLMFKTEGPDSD
Method in brief: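 Transiently transfected HepG2 (multiple cis reporter transcription units); exposure 24 h; reporter RNA via RT-PCR, 6-FAM extension, 2 h HpaI digest at 37 C, CE detection; DMSO baseline.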

[6] = BSK_3C_TissueFactor: BioMAP Diversity Plus: 3C Assay for Tissue Factor Biomarker Activity (AID 2282997); details: BioMAP 3C HUVEC, tissue factor biomarker readout; actives raise or lower the signal
Method in brief: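 After a 24 h chemical exposure of primary human umbilical vein endothelial cells, Tissue Factor levels were quantified by ELISA.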

[7] = BSK_3C_uPAR: BioMAP Diversity Plus: 3C Assay for Urokinase-type plasminogen activator receptor (uPAR) Biomarker Activity (AID 2282998); details: BioMAP 3C HUVEC, uPAR biomarker ELISA; actives raise or lower the signal
Method in brief: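 A multiplexed primary-cell system built on human umbilical vein endothelium was used, with chemical present for 24 h before reading. Cell-surface uPAR was detected by ELISA; signal change in either direction counted against DMSO.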

[8] = BSK_3C_VCAM1: BioMAP Diversity Plus: 3C Assay for Vascular cell adhesion molecule 1 (VCAM1) Biomarker Activity (AID 2282999); details: BioMAP 3C HUVEC, VCAM1 ELISA, cytokine-stimulated; actives raise or lower the signal
Method in brief: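 HUVEC primary cells, 24 h compound exposure; VCAM-1 by ELISA; gain/loss of signal fitted bidirectionally vs DMSO baseline.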

[9] = BSK_4H_Eotaxin3: BioMAP Diversity Plus: 4H Assay for Eotaxin 3 Biomarker Activity (AID 2283000); details: primary human endothelial cells (HUVEC); actives raise or lower the signal
Method in brief: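 Chemicals were added to human umbilical vein endothelium cultures, and Eotaxin-3 was quantified by ELISA at 24 h. Values were derived by bidirectional fitting with DMSO serving as negative control and activity baseline.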

[10] = biological target: human Peroxisome Proliferator-activated Receptor delta (PPARd), PPARD (gene 5467) (UniProt Q03181); experiment: ATG_PPARd_TRANS: Attagene TRANS-FACTORIAL HepG2 Assay for human Peroxisome Proliferator-activated Receptor delta (PPARd) (AID 2283002; active means hit-call score of the fitted dose curve at least 0.9, where 1 is the maximum)
human Peroxisome Proliferator-activated Receptor delta (PPARd), PPARD (gene 5467), sequence (Q03181 whole entry, looked up, the tested form may be a part): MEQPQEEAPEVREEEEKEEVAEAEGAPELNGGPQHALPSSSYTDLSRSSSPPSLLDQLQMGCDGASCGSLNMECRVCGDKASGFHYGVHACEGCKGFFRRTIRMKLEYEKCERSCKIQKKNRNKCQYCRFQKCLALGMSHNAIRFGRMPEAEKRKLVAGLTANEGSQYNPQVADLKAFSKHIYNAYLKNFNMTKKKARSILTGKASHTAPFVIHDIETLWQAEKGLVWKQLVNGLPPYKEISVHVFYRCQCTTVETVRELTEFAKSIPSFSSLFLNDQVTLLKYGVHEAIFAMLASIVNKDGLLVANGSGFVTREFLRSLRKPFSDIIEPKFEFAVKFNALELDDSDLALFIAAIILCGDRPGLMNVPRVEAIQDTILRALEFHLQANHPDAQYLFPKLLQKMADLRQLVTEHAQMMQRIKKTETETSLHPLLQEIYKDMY
Method in brief: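 HepG2 cells transiently transfected with GAL4-UAS multiplexed reporter units driven by exogenous chimeric NR-GAL4 proteins; 24 h compound exposure. Reporter mRNA measured by RT-PCR, 6-FAM primer extension, HpaI digestion and capillary electrophoresis; gain of signal fitted relative to DMSO.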

[11] = read-out: Intercellular Adhesion Molecule 1 (ICAM1), ICAM1 (gene 3383); experiment: BSK_3C_ICAM1: BioMAP Diversity Plus: 3C Assay for Intercellular Adhesion Molecule 1 (ICAM1) Biomarker Activity (AID 2283003); details: primary human endothelial cells (HUVEC); actives raise or lower the signal
Method in brief: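 ELISA read-out of ICAM-1; HUVEC (primary human), 3C system, 24 h post-dosing; bidirectional fit vs DMSO baseline.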

[12] = BSK_3C_Proliferation: Cell Proliferation Assessment in the BioMAP Diversity Plus: 3C Assay (AID 2283006); details: primary human endothelial cells (HUVEC);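 on AC50: potency may reflect either rise or fall in cell number versus DMSO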
Method in brief: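 HUVEC, sub-confluent; 48 h chemical exposure; 10% TCA fix, 0.1% SRB stain, A560 total protein. Gain or loss of signal fitted both directions vs DMSO control.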

[13] = biological target: Peroxisome proliferator-activated receptor gamma (Homo sapiens) (UniProt P37231); experiment: ATG_PPARg_TRANS: Attagene TRANS-FACTORIAL HepG2 Assay for human Peroxisome Proliferator-activated Receptor-gamma (PPARg) (AID 2283007; active means hit-call score of the fitted dose curve at least 0.9, where 1 is the maximum)
Peroxisome proliferator-activated receptor gamma (Homo sapiens), sequence (P37231 whole entry, looked up, the tested form may be a part): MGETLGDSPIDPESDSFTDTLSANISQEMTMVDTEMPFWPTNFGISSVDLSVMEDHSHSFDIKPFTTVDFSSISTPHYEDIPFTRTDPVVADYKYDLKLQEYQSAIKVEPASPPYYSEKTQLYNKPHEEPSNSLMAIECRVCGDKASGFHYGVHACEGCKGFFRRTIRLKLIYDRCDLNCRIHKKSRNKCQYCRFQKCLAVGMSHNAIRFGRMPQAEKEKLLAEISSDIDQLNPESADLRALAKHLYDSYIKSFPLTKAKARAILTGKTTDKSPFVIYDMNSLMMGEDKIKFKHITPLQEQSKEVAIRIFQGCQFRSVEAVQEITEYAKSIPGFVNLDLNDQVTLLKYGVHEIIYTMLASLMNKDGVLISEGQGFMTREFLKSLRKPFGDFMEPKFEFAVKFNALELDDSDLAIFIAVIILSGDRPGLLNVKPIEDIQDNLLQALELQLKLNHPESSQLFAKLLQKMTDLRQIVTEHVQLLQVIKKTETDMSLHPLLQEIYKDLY
Method in brief: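 A TRANS-format multiplexed reporter assay measures activity of an exogenous chimeric NR-Gal4 protein in HepG2 cells. After 24 h of chemical exposure, reporter transcripts are amplified, fluorescently labelled and sized by capillary electrophoresis, with gain of signal scored against DMSO.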

[14] = biological target: Nuclear receptor subfamily 1 group I member 2 (Homo sapiens) (UniProt O75469); experiment: ATG_PXR_TRANS: Attagene TRANS-FACTORIAL HepG2 Assay for human Pregnane X Receptor (PXR) (AID 2283008; active means hit-call score of the fitted dose curve at least 0.9, where 1 is the maximum)
Nuclear receptor subfamily 1 group I member 2 (Homo sapiens), sequence (O75469 whole entry, looked up, the tested form may be a part): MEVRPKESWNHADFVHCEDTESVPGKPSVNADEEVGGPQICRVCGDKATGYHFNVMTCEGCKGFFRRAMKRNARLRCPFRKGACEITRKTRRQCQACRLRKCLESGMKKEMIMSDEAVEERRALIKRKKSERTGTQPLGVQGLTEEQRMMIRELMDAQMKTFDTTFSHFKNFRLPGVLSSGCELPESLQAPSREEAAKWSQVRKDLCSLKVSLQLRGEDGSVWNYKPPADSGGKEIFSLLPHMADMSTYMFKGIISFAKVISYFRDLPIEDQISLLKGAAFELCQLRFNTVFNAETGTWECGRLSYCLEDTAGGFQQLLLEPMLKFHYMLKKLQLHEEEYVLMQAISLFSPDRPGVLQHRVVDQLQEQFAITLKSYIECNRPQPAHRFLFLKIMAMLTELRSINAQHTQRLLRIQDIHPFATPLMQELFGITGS
Method in brief: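 Transient HepG2 transfectants carrying multiplexed reporter transcription units; PXR activity read through a Gal4 chimera. 24 h exposure. RT-PCR/CE fluorescence; upward curve fit referenced to DMSO.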

[15] = ATG_NF_kB_CIS: Attagene CIS-FACTORIAL HepG2 Assay for human Nuclear Factor Kappa B (NF-kB) (AID 2282991); details: HepG2 Attagene cis-factorial NF-kB reporter mRNA; actives raise or lower the signal
Method in brief: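 Endogenous transcription factor activity in HepG2 was captured via cis-regulated reporter constructs; after 24 h dosing, reporter mRNA was reverse-transcribed, amplified, fluorescently labelled and sized by capillary electrophoresis, with activity fitted bidirectionally relative to DMSO.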

[16] = biological target: human Retinoic Acid Receptor gamma (RARg), RARG (gene 5916) (UniProt P13631); experiment: ATG_RARg_TRANS: Attagene TRANS-FACTORIAL HepG2 Assay for human Retinoic Acid Receptor gamma (RARg) (AID 2283009; active means hit-call score of the fitted dose curve at least 0.9, where 1 is the maximum)
human Retinoic Acid Receptor gamma (RARg), RARG (gene 5916), sequence (P13631 whole entry, looked up, the tested form may be a part): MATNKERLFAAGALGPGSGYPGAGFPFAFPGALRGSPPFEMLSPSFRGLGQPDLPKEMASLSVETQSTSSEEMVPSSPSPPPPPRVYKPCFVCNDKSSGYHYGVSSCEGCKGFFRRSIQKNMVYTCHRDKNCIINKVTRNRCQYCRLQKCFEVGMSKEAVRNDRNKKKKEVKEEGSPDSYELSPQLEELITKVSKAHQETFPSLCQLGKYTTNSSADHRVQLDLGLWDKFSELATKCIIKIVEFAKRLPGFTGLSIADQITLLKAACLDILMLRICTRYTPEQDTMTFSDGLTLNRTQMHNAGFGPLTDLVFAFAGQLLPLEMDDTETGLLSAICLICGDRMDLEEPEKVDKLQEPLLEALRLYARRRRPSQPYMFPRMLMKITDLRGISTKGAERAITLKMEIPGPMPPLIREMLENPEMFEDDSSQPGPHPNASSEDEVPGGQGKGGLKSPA
Method in brief: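 Readout: reporter transcript levels via RT-PCR, 6-FAM primer-extension labelling, HpaI digestion and capillary electrophoresis. Cells: HepG2 carrying transfected RARg-GAL4 chimera plus UAS reporter set. Dosing 24 h; DMSO negative control.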

[17] = biological target: human RAR-related Orphan Receptor beta (RORb), RORB (gene 6096) (UniProt Q92753); experiment: ATG_RORb_TRANS: Attagene TRANS-FACTORIAL HepG2 Assay for human RAR-related Orphan Receptor beta (RORb) (AID 2283010; active means hit-call score of the fitted dose curve at least 0.9, where 1 is the maximum)
human RAR-related Orphan Receptor beta (RORb), RORB (gene 6096), sequence (Q92753 whole entry, looked up, the tested form may be a part): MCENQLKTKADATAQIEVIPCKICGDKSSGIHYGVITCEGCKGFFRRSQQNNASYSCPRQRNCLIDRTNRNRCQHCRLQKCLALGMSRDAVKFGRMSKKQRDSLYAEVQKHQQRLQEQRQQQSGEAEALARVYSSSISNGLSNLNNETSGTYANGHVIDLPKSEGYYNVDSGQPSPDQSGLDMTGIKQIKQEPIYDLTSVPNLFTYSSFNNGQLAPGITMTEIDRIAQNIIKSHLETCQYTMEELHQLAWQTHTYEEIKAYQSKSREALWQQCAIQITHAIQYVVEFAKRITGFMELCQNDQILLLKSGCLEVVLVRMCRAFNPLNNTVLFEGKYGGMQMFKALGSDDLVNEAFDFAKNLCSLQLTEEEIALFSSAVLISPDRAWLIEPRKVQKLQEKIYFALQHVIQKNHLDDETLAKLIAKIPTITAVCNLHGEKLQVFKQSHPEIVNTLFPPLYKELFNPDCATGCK
Method in brief: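 HepG2, transient MRTU transfection (GAL4-UAS reporters, exogenous NR-Gal4 chimeras); 24 h compound exposure; total RNA → RT-PCR → 6-FAM primer extension → HpaI digest → CE fluorescence. Positive direction vs DMSO baseline.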

[18] = biological target: human Retinoic Acid Receptor beta (RARb), RARB (gene 5915) (UniProt P10826); experiment: ATG_RARb_TRANS: Attagene TRANS-FACTORIAL HepG2 Assay for human Retinoic Acid Receptor beta (AID 2283004; active means hit-call score of the fitted dose curve at least 0.9, where 1 is the maximum)
human Retinoic Acid Receptor beta (RARb), RARB (gene 5915), sequence (P10826 whole entry, looked up): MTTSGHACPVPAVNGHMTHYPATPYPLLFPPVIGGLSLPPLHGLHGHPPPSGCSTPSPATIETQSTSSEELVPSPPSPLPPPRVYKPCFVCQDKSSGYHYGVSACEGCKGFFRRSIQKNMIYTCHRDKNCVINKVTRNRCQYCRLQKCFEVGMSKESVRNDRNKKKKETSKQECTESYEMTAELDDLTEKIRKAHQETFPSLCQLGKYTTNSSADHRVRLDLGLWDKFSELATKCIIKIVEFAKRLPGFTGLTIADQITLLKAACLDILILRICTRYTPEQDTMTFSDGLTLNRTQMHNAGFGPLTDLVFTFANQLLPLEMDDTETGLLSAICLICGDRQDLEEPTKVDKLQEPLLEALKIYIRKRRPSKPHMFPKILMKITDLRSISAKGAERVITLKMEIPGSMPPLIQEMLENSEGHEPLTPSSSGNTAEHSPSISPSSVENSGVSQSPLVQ
Method in brief: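 Transient transfection of HepG2 with multiple reporter units → chemical dosing, 24 h → total RNA isolation → RT with oligo(dT) → reporter-specific PCR, 6-FAM primer extension, HpaI digest → capillary electrophoresis. Positive direction vs DMSO control.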

[19] = biological target: Retinoic acid receptor alpha (Homo sapiens) (UniProt P10276); experiment: ATG_RARa_TRANS: Attagene TRANS-FACTORIAL HepG2 Assay for human Retinoic Acid Receptor alpha (RARa) (AID 2283005; active means hit-call score of the fitted dose curve at least 0.9, where 1 is the maximum)
Retinoic acid receptor alpha (Homo sapiens), sequence (P10276 whole entry, looked up, the tested form may be a part): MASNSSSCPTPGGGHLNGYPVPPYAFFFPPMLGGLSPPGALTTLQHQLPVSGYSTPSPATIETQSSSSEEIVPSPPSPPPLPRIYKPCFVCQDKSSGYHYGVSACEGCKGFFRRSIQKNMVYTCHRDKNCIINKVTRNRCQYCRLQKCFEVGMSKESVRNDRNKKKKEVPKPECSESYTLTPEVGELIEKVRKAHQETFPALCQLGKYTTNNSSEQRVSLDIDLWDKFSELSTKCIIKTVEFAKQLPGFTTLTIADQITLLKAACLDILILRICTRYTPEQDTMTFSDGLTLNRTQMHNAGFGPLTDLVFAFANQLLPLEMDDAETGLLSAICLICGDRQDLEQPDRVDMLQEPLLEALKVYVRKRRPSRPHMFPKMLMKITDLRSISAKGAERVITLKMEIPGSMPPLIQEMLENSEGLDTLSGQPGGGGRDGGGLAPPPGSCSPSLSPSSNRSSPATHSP
Method in brief: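 HepG2 transiently transfected with multiplex GAL4-UAS reporter units including a human RARa–GAL4 chimera; 24 h compound exposure. Reporter mRNA quantified by RT-PCR, 6-FAM labeling and capillary electrophoresis; gain of signal versus DMSO.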

Measured: AC50

C[Si](Cn1cncn1)(c1ccc(F)cc1)c1ccc(F)cc1
active: [3] 11.8 µM | [4] 39.1 µM | [13] 48.5 µM
not listed: [15] | [16] | [17] | [18] | [19]
inactive: all other assays above

CCCOc1nn(C(=O)NS(=O)(=O)c2ccccc2C(=O)OC)c(=O)n1C
active: [7] 0.0593 µM | [8] 1.09 µM
not listed: [10] | [18] | [19]
inactive: all other assays above

CCC(=O)Nc1ccc(Cl)c(Cl)c1
active: [1] 10.5 µM | [3] 30.7 µM
not listed: [10] | [15] | [16] | [17]
inactive: all other assays above

CC1=NNC(=O)N(/N=C/c2cccnc2)C1
not listed: [10] | [17] | [18]
inactive: all other assays above

CCOP(=O)(SC(C)CC)N1CCSC1=O (configuration not stated)
not listed: [5] | [10] | [15] | [16]
inactive: all other assays above

CSC1=N[C@@](C)(c2ccccc2)C(=O)N1Nc1ccccc1
active: [3] 4.24 µM | [4] 10.7 µM | [6] 1.68 µM | [7] 7.46 µM | [9] 25.3 µM | [12] 18.9 µM
not listed: [15] | [16] | [17] | [18] | [19]
inactive: all other assays above

COP(=O)(NC(C)=O)SC (configuration not stated)
not listed: [10] | [14] | [15] | [16] | [18] | [19]
inactive: all other assays above

COP(=O)(OC)OC(Br)C(Cl)(Cl)Br (configuration not stated)
active: [6] 16.3 µM | [7] 31.7 µM | [8] 29.7 µM | [9] 33.2 µM | [11] 36.4 µM | [12] 16 µM
not listed: [5] | [14] | [15] | [17] | [18]
inactive: all other assays above
